Key:
ZNF721 full-length = ZNF721 full-length (Homo sapiens, UniProt Q8TF20-2 1-923); experiment: HT-SELEX; 20 mM HEPES pH 7, 140 mM KCl, 5 mM NaCl, 1 mM K2HPO4, 2 mM MgSO4, 100 uM EGTA, ZnSO4, 0.1% Tween20; room temperature, 1 h; high values mean tight binding; conditions: protein: ivt; tags: eGFP (N-terminal); dsDNA, one strand shown
How it was run: (§1)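 Full-length or DNA-binding-domain forms of a tagged transcription factor were produced in HEK293 lysate or cell-free extract and immobilised on beads. Incubation with a randomized 40-base DNA library ran for 1 h at room temperature in HEPES/KCl low-stringency buffer with Tween20, after which bound DNA was washed, heat-eluted, PCR-amplified over successive cycles and Illumina-sequenced. Binding strength is given as the relative k-mer count in selected reads, higher for tighter binding.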

ZNF721 DBD2 = ZNF721 DBD2 (Homo sapiens, UniProt Q8TF20-2 395-923); experiment: as above; conditions: protein: ivt; tags: eGFP (N-terminal); dsDNA, one strand shown
Chain of ZNF721 DBD2 (Q8TF20 383-911): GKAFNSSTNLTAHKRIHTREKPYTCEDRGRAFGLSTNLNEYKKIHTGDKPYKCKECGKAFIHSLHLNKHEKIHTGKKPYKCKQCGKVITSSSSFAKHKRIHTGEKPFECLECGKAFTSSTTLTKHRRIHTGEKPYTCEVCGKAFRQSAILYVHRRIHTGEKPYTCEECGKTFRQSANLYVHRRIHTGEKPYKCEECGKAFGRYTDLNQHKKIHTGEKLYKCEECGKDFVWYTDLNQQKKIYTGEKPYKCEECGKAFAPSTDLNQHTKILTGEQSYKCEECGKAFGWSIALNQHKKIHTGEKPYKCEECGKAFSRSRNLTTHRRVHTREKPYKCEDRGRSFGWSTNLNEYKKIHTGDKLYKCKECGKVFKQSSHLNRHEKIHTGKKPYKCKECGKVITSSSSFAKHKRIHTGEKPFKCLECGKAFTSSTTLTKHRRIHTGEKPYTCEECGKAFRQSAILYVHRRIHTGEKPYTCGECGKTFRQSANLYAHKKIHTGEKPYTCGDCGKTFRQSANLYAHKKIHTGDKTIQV
How it was run: as §1

Chain of ZNF721 full-length (Q8TF20 other isoform, or with tags, fused parts or gaps): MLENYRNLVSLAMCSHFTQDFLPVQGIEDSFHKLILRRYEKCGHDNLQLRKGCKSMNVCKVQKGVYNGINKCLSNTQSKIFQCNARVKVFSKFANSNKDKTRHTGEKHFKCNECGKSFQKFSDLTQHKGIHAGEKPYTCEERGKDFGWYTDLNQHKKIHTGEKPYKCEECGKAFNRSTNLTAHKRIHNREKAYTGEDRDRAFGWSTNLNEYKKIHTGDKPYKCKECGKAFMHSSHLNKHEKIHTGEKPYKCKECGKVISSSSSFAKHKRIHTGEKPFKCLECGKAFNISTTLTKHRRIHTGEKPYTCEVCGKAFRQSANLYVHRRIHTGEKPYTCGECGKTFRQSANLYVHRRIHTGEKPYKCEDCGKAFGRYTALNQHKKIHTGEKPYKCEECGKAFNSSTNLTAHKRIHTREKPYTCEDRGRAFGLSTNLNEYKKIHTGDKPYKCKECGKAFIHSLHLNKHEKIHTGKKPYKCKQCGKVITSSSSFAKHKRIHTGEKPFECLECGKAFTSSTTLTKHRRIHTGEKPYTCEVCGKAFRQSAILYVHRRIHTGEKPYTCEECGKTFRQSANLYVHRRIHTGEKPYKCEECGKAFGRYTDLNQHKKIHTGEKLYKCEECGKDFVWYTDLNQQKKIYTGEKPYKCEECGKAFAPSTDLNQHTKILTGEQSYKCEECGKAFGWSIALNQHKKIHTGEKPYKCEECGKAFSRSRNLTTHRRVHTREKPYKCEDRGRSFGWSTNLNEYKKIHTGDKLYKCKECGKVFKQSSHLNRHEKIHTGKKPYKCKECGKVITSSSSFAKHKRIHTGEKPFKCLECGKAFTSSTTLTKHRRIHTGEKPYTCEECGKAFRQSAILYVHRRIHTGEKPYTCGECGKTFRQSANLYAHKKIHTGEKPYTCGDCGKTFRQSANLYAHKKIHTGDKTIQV

Row | Sequence | binding signal (ZNF721 full-length) [relative 10-mer count] | binding signal (ZNF721 DBD2) [relative 10-mer count]
1 | AAAAAACAGA | 0.261 | 0.219
2 | ACAAAGCAGT | 0.146 | 0.174
3 | AAAACAGTGC | 0.121 | 0.195
4 | AAAAAACAGC | 1 | 0.902
5 | AAACGAACAG | 0.126 | 0.0771
6 | CACTGTTTTC | 0.15 | 0.248
7 | CAGCGTTTCC | 0.342 | 0.861
8 | AACAGTGTTG | 0.127 | 0.327
9 | CAGCATATCC | 0.162 | 0.216
10 | AAAACAGGAT | 0.12 | 0.133
11 | AAAAACTAGC | 0.103 | 0.135
12 | AAAACAGCGC | 0.17 | 0.225
13 | AACAGCGTCT | 0.203 | 0.347
14 | AAAGAAACAG | 0.126 | 0.119
15 | AAACAGGGGT | 0.106 | 0.153
16 | ACAGTGTCTC | 0.106 | 0.236
17 | AAAACAGCAC | 0.279 | 0.306
18 | CAGTGTTTCC | 0.252 | 0.641
19 | AAAACAGCGG | 0.134 | 0.189

Row | Sequence | binding signal (ZNF721 full-length) [relative 10-mer count] | binding signal (ZNF721 DBD2) [relative 10-mer count]
20 | AAAAACAGAG | 0.212 | 0.213
21 | CGAAAACAGC | 0.167 | 0.261
22 | GCTGTTTTTA | 0.135 | 0.204
23 | AAAACAGAGT | 0.236 | 0.279
24 | CACAAAACAG | 0.147 | 0.156
25 | AAACAGTGTA | 0.179 | 0.225
26 | CAAAACAGCG | 0.142 | 0.176
27 | CAGGGTTTCC | 0.162 | 0.368
28 | AAAAGCAGTG | 0.383 | 0.397
29 | AAACAGCGTC | 0.206 | 0.277
30 | AAACACTGCT | 0.109 | 0.18
31 | CAGGGTATCC | 0.221 | 0.431
32 | AAACAGTGTT | 0.338 | 0.546
33 | AGAAAAACAG | 0.178 | 0.208
34 | ACACTGCTTG | 0.107 | 0.138
35 | AAAAAACAGT | 0.466 | 0.516
36 | AAAACAGCGT | 0.759 | 0.975
37 | AAAAACAGTC | 0.149 | 0.169
38 | AAACAGAGTA | 0.198 | 0.22
